Vif-A3F inh = blocks the Vif interaction with APOBEC3F; HeLa A3F-eYFP + Vif (tagged APOBEC3F with the HIV-1 protein that degrades it), YFP fluorescence increase; Potency, µM (highest dose often 46.1 µM), for the others: at the top dose activity, negative = active; 390,000 compounds, 0.2% hits; AID 602313; note: potency is the fitted concentration of half-maximal effect; % of control where 0% means no effect; nearly all actives have a fitted effect of over 65% in size
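HeLa cells stably expressing A3F-eYFP plus Vif, plated and incubated overnight at 37 deg C, then exposed to compounds overnight at 37 deg C. Blocked degradation read as raised yellow fluorescence (Ex 488/Em 500-530).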
ASM inhibitor = human S-ASM enzyme inhibition | P17405 | placental ASM, HMU-PC fluorogenic substrate, 60 min | Potency, µM (doses to about 57.5 µM), inactives show at the highest dose activity change, negative = inhibition, most hits filed as inhibitors | 340,000 compounds, 0.006% hits | AID 504937; note: potency is the fitted concentration of half-maximal effect
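qHTS format. ASM enzyme prepared from human placenta hydrolyses the fluorogenic substrate HMU-PC0 (9 uM final) over 60 min at 37 °C after a 10 min compound preincubation.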
TSG101-PTAP inh = blocks PTAP/TSG101 interaction to inhibit HIV-1 budding. Q99816. Fluorescence polarization, FITC-PTAP peptide / Tsg101 binding. Potency, µM (highest dose often 115 µM), for the others: at the highest dose activity change, negative = inhibition, usual class: inhibitors. 340,000 tested, under 10 active. AID 493005; active = well fitted inhibition curve with a large enough effect in the main read-out, with a control signal flat, not every such curve was filed as active; inconclusive = small, poorly fitted or top-dose-only effect, or effect the other way, or a change in a side signal; inactive = no such curve, though single readings can be large or run the other way; note: potency is the fitted concentration of half-maximal effect; % of control where 0% means no effect
Target sequence (Q99816 whole entry, looked up): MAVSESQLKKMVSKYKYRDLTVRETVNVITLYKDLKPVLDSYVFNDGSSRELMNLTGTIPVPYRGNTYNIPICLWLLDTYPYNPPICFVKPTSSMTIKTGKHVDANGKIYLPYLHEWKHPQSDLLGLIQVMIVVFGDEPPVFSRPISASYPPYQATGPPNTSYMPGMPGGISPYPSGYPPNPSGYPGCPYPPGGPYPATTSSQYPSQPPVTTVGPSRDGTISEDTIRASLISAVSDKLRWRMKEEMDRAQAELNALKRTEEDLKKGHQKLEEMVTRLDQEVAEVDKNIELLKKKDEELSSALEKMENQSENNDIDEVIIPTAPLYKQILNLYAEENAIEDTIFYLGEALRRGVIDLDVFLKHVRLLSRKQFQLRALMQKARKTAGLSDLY
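Fluorescence polarization binding of Tsg101 binding domain (10 uM final) to FITC-labeled PTAP peptide (50 nM final) in HEPES pH 7.5 buffer with NaCl, Tween 20, EDTA, TCEP. Compounds added before peptide; binding 20 min at RT.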
Vif-A3G inh = Vif-A3G binding inhibition; Q9HC16; HeLa A3G-eYFP + Vif (tagged APOBEC3G with the HIV-1 protein that degrades it), YFP fluorescence, overnight; Potency, µM (titrated, usually from 46.1 µM), inactives show at the top dose activity, negative = active, actives largely listed as inhibitors; 410,000 compounds, 0.076% hits; AID 602310; note: potency is the fitted concentration of half-maximal effect; % is set by controls: 0 for no effect and ±100 for the full control effect; nearly all actives have a fitted effect of over 60% in size
Target sequence (Q9HC16 whole entry, looked up): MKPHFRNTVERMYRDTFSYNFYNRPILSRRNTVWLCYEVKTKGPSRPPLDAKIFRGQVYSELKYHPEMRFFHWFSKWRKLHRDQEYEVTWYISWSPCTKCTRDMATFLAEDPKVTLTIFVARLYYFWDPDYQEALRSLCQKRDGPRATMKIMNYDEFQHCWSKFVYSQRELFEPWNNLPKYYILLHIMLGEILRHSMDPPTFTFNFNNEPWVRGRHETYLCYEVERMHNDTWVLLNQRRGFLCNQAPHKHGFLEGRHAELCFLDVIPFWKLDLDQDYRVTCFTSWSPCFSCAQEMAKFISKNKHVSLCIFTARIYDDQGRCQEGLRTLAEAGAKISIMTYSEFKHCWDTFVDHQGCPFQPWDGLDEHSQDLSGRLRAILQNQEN
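HeLa cells stably expressing Vif and C-terminally eYFP-tagged A3G, seeded overnight at 37 deg C, then exposed to compound by pintool overnight at 37 deg C. Rise in yellow fluorescence (Ex 488/Em 500-530, Acumen) marks blocked Vif-driven A3G degradation.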
pAkt inh = Akt phosphorylation inhibition | Neuro2A IGF-stimulated pAkt S473 HTRF, 20 min; active compounds read low | activity change, % for hits at 50 µM | 360,000 compounds, 0.32% hits | AID 651550; in the data active = activity change below about -80%; inconclusive = mostly about -51% to -80%; note: % is set by controls: 0 for no effect and ±100 for the full control effect
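Single-point screen (50 µM final compound) in Neuro2A cells stimulated 20 min with 6 nM IGF at 37 deg C. After lysis, Ser473-phosphorylated Akt read by HTRF (ex 330 nm, em 615/665 nm) as the 665/615 ratio.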
12-LOX inh = blocks human arachidonate 12S-lipoxygenase; P18054; purified 12hLO, xylenol orange hydroperoxide absorbance; Potency, µM (top dose mostly 108 µM), for inactives: at the highest dose activity change, negative = inhibition, usual class: inhibitors; 580,000 compounds, 1.1% hits; AID 1671190; note: potency is the fitted concentration of half-maximal effect; % is set by controls: 0 for no effect and ±100 for the full control effect
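Hydroperoxide product was detected by ferrous iron/xylenol orange as the 573 to 405 nm absorbance ratio. Arachidonic acid at 40 uM (final) was turned over for 30 min at room temperature by 150 nM human 12hLO, pH 7.0 Hepes buffer, after 15 min compound preincubation.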
An asterisk follows results filed as active; i = inactive; ? = inconclusive; . = not tested or not shown; [ ] = remark or other dose. This is a sample that favours compounds with a hit; in the whole collection about 1.4% have one here. Unless noted, calls come from the whole dose curve; as a rule, active = well fitted curve in the direction sought with a large enough effect; inconclusive = small, poorly fitted or top-dose-only effect, or another doubt; inactive = no such curve, though single readings can be large; an effect the other way counts as inactive or inconclusive.

SMILES | Vif-A3F inh | ASM inhibitor | TSG101-PTAP inh | Vif-A3G inh | pAkt inh | 12-LOX inh
O=C(N/N=C/c1ccc([N+](=O)[O-])o1)c1cc2c(ccc3ccccc32)o1 | 7.9µM* | -7% | 0% | ? | i | -26%
COc1ccc(C(C#N)=C2C=CC(=NO)C(C)=C2Cl)cc1 | -4% | ? | 0% | -6% | i | 20µM*
O=C(Nc1ccc(Br)cc1)N1CCCCCCC1 | 1% | 4% | 1% | -4% | -110%* | 420%
CCOc1cc2ccccc2cc1C(=O)Nc1nnc(C)s1 | . | . | . | . | . | 8%
COc1ccc(C2C(C#N)=C(N)OC3=C2C(=O)CC(C)(C)C3)c2ccccc12 (stereo unspecified) | . | . | . | . | . | 7.9µM*
COc1cc(C(C#N)N2N=C(c3ccccc3)CC2c2ccccc2)ccc1O (stereo unspecified) | -5% | -25% | -3% | -3% | -113%* | 1%
O=C(Nc1ccc(Cl)cc1)Nc1cccnc1 | 0% | -1% | -9% | 1% | i | -29%
CN(CC(=O)NC1(C#N)CCCC1)C(c1ccccc1)c1ccccc1 | . | . | . | . | . | 19%
CN(C(=O)c1ccnc(-c2nnc3ccc(N4CCOCC4)nn23)c1)c1ccccc1 | . | . | . | . | . | 32µM*
COc1cc(C(=O)N2CCC(N3CCCCCC3)CC2)cc(OC)c1OC | 0% | 0% | -8% | 0% | -122%* | ?
COc1ccc(-c2cc(C)no2)cc1S(=O)(=O)CCC(=O)Nc1cccc(Cl)c1 | . | . | . | . | . | 13%
CC(C)NC(=O)C[C@@H]1O[C@H](CNC(=O)C2CC2)[C@@H](O)[C@H]1O | . | . | . | . | . | 56µM*
C/C(=N\NC(=S)NCCc1ccccc1)c1cccc(Br)c1 | ? | -9% | 1% | -1% | i | 45µM*
CC(=O)C1=C(O)C(=O)N(c2ccccn2)C1c1ccccc1[N+](=O)[O-] (stereo unspecified) | -14% | 1% | -2% | -2% | i | 14µM*
Cc1cccc(OCC(O)CN2CCCN(c3ccc(C(F)(F)F)cn3)CC2)c1 (stereo unspecified) | . | . | . | . | . | 13µM*
NC1=C(c2ccc([N+](=O)[O-])cc2)C(=O)CO1 | -3% | -1% | -4% | 2% | i | -4%
CC1CCc2c(sc(NC(=O)CCCn3cnc([N+](=O)[O-])n3)c2C(N)=O)C1 (stereo unspecified) | 0% | 0% | -10% | 0% | i | -8%
O=C(CC1CCCC1)N1CCC2(CC1)CC(N(Cc1ccc(F)cc1)C1CC1)CCO2 (stereo unspecified) | . | . | . | . | . | 20%
Cc1ccc(S(=O)(=O)N(C)CC(O)Cn2c3ccccc3c3ccccc32)cc1 (stereo unspecified) | -6% | -5% | 0% | 1% | -114%* | 1%
CCOc1ccc(NC(=O)c2cc3cc(OCC)ccc3n2C)cc1 | . | . | . | . | . | 57%
COc1ccc(C2C(C#N)=C(N)Oc3cc(C)n(Cc4ccc5c(c4)OCO5)c(=O)c32)cc1 (stereo unspecified) | . | . | . | . | . | -14%
COc1ccc(-n2ncc(N(C)n3cccc3)c(Cl)c2=O)cc1 | 0% | 1% | -4% | 0% | -115%* | -7%
Cc1[nH]c2ccccc2c1/C=C/c1cc[n+](C)cc1 | ? | ? | ? | 3.2µM* | i | -98%
O=c1oc(/C=C/c2ccc([N+](=O)[O-])s2)nc2ccccc12 | 28µM* | 6% | -8% | -18% | i | .
O=C(CCc1ncc(-c2ccccc2F)o1)Nc1cccc(C(=O)NC2CC2)c1 | . | . | . | . | . | 39%
SMILES | Vif-A3F inh | ASM inhibitor | TSG101-PTAP inh | Vif-A3G inh | pAkt inh | 12-LOX inh
Cc1ccccc1[C@H]1C[C@@H](O)[C@@H](O)[C@@H]1NC(=O)c1nc2ccccc2s1 | . | . | . | . | . | 45µM*
COc1ccccc1-c1[nH]nc2ncc(-c3c(C)noc3C)nc12 | . | . | . | . | . | 7%[176 µM]
COc1cccc(CNC(=O)CSc2nnc(C)c3c(C)n(-c4ccccc4)nc23)c1 | -1% | . | . | -4% | . | -9%
CC(C)COc1ccccc1N | . | . | . | . | . | 42%
Nc1sc2c(c1C(=O)NC1CCS(=O)(=O)C1)CCC2 (stereo unspecified) | -7% | -3% | -4% | -6% | -130%* | .
CC(CNC(=O)Cn1nc(C(N)=O)c2ccccc2c1=O)(c1ccccc1)c1ccccc1 | . | . | . | . | . | 32µM*
CCCn1c(=O)[nH]c(=O)c2c1nc(-c1ccc(CC)cc1)n2CCOC | . | . | . | . | . | -3%
OC(c1ccco1)c1nc(-c2cccs2)cs1 (stereo unspecified) | . | . | . | 1% | i | 18µM*
Fc1ccc(CSc2nnc(-c3c[nH]c4ccccc34)n2C2CC2)c(Cl)c1 | . | . | . | . | . | -24%
CCCCCn1nc(C(=O)Nc2ccccc2C(C)=O)c2ccccc2c1=O | . | . | . | . | . | 1%
Cc1ccc(N(CC(O)COCc2ccco2)S(=O)(=O)c2ccc(C)cc2)cc1 (stereo unspecified) | -2% | -9% | -13% | -12% | i | 35µM*
CCC(C)(C)C(=O)Nc1cc([N+](=O)[O-])ccc1Cl | 2% | 3% | -1% | -1% | i | 1%
Cc1cc(/C=C/c2nc3c(ccc4ccccc43)s2)cc(C)c1O | . | . | . | . | . | 6.3µM*
O=C(NC(=S)Nc1ccccc1N1CCOCC1)c1ccc(-c2cccc(Cl)c2)o1 | 4% | 7% | 2% | 0% | i | 40µM*
O=C(c1coc(=O)c(Br)c1)N1CCCc2ccccc21 | 5% | i | -3% | -2% | i | 7.1µM*
COc1cccc(-c2ccc3c(N)c(C(=O)c4ccc(Br)cc4)sc3n2)c1 | 7.9µM* | . | . | ? | . | ?
C(=Cc1c[nH]c2ccccc12)c1ccc2ccccc2n1 | 25µM* | 413% | 8% | ? | i | ?
Cc1nnc(N2CCOCC2)c2c1nnn2Cc1ccccc1Cl | . | . | . | . | . | -5%
COc1cc(/C=C2\C(=O)ON=C2c2ccccc2)cc(OC)c1OC | -19% | -1% | -2% | -3% | i | ?
Fc1ccc(C2CC(c3ccco3)=Nc3ccccc3S2)cc1 (stereo unspecified) | -5% | -4% | -2% | 0% | i | 3%
CC(Oc1ccc(Cl)cc1)C(=O)NNC(=S)NC(=O)c1ccco1 (stereo unspecified) | 0% | 9% | 0% | -3% | i | 45µM*
Cc1ccc(C)c(NC(=S)N2CCN(c3cccc(C(F)(F)F)c3)CC2)c1 | -4% | -2% | -4% | 0% | i | -4%
CCn1c(SCC(=O)Nc2cc(OC)ccc2OC)nc2c(-c3ccccc3)csc2c1=O | . | . | . | . | . | 4%
CN(C)c1ccc2ncccc2c1 | . | . | . | . | . | 5µM*
Fc1ccccc1-c1nnc2sc(-c3ccc4ccccc4n3)nn12 | . | . | . | . | . | -4%
CCCn1nc(S(=O)(=O)N2CCCC2)c(C(=O)OCC)c1C | . | . | . | . | . | 11µM*

Bioassay records from PubChem.
